Data published in PubChem BioAssay AID1159580 (chemical genetic matrix, 2015).
About 2,000 (36%) of roughly 5,500 compounds were called active. Not shown: some 18% with an inconclusive outcome. No stated cut-off is given here; in the data, active means normalized growth mostly below about 0.91 (no sharp cut-off); inconclusive means no clear call, values can overlap the other calls; inactive means mostly above about 0.92. This is one part of the list.

Test: chemical genetic growth profiling, strain panel (AID 1159580);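 further: tested at 20 µM; growth read once vehicle control cultures reached saturation at 30 °C; 1 = growth at the plate median or of vehicle wells; lower values mean less growth of the strain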
Conditions: S. cerevisiae deletion strains, growth OD

Measured: normalized growth

C#CCCCCCCCCCCCC(=O)CC(O)COC(C)=O (centres undefined)
inactive: locus YAL021C, strain ccr4, active compounds read low 0.964 | locus YAL026C, strain drs2, active compounds read low 0.982 | locus YAL030W, strain snc1, active compounds read low 0.983 | locus YBL061C, strain skt5, active compounds read low 0.977 | locus YBR009C, strain hhf1, active compounds read low 0.991 | locus YBR021W, strain FUR4, active compounds read low 0.91 | locus YBR023C, strain chs3, active compounds read low 0.978 | locus YBR171W, strain sec66, active compounds read low 0.963 | locus YBR229C, strain ROT2, active compounds read low 0.953 | locus YBR231C, strain swc5, active compounds read low 0.977 | locus YBR279W, strain paf1, active compounds read low 0.986 | locus YCL011C, strain gbp2, active compounds read low 0.936 | locus YCL016C, strain dcc1, active compounds read low 0.984 | locus YCL061C, strain MRC1, active compounds read low 0.999 | locus YCL069W, strain vba3, active compounds read low 0.975 | locus YCR088W, strain abp1, active compounds read low 0.974 | locus YDL005C, strain med2, active compounds read low 0.967 | locus YDL040C, strain nat1, active compounds read low 0.99 | locus YDL185W, strain tfp1, active compounds read low 0.959 | locus YDR001C, strain nth1, active compounds read low 0.991 | locus YDR069C, strain doa4, active compounds read low 0.966 | locus YDR137W, strain rgp1, active compounds read low 0.854 | locus YDR150W, strain NUM1, active compounds read low 0.964 | locus YDR159W, strain sac3, active compounds read low 0.989 | locus YDR195W, strain ref2 1.04 | locus YDR297W, strain sur2, active compounds read low 0.979 | locus YDR334W, strain swr1, active compounds read low 0.98 | locus YDR335W, strain msn5, active compounds read low 0.973 | locus YDR388W, active compounds read low 0.975 | locus YEL003W, strain gim4, active compounds read low 0.951 | locus YEL037C, strain rad23, active compounds read low 0.979 | locus YEL061C, strain CIN8 (second series), active compounds read low 0.98 | locus YER015W, strain faa2, active compounds read low 0.991 | locus YER016W, strain bim1, active compounds read low 0.99 | locus YER110C, active compounds read low 0.967 | locus YER111C, strain swi4, active compounds read low 0.964 | locus YER155C, strain BEM2 (second series), active compounds read low 0.9 | locus YFR010W, strain ubp6, active compounds read low 0.974 | locus YGL167C, strain pmr1, active compounds read low 0.991 | locus YGL173C, strain kem1, active compounds read low 0.979 | locus YGL227W, strain vid30, active compounds read low 0.974 | locus YGL240W, strain doc1, active compounds read low 0.969 | locus YGL253W, strain hxk2, active compounds read low 0.981 | locus YHR013C, strain ard1, active compounds read low 0.849 | locus YHR027C, strain rpn1, active compounds read low 0.989 | locus YHR094C, strain hxt1, active compounds read low 0.961 | locus YHR142W, strain chs7, active compounds read low 0.884 | locus YHR200W, strain rpn10, active compounds read low 0.977 | locus YIL073C, strain SPO22, active compounds read low 0.739 | locus YIL125W, strain kgd1, active compounds read low 0.97 | locus YIR030C, strain dcg1, active compounds read low 0.945 | locus YJL092W, strain hpr5, active compounds read low 0.965 | locus YJL095W, strain BCK1 (second series), active compounds read low 0.985 | locus YJL115W, strain asf1, active compounds read low 0.991 | locus YJL154C, strain vps35, active compounds read low 0.984 | locus YJL164C, strain tpk1, active compounds read low 0.945 | locus YJL166W, strain qcr8, active compounds read low 0.909 | locus YJL168C, strain set2, active compounds read low 0.979 | locus YJL187C, strain SWE1, active compounds read low 0.978
active: locus YAL013W, strain DEP1, active compounds read low 0.909 | locus YCL029C, strain bik1, active compounds read low 0.901 | locus YDL035C, strain GPR1, active compounds read low 0.8 | locus YDL074C, strain BRE1, active compounds read low 0.622 | locus YDL101C, strain DUN1, active compounds read low 0.84 | locus YDL134C, strain PPH21, active compounds read low 0.807 | locus YDL192W, strain arf1, active compounds read low 0.912 | locus YDR101C, strain arx1, active compounds read low 0.881 | locus YDR162C, strain NBP2, active compounds read low 0.642 | locus YDR318W, strain mcm21, active compounds read low 0.819 | locus YDR392W, strain spt3, active compounds read low 0.476 | locus YDR502C, strain sam2, active compounds read low 0.799 | locus YEL061C, strain CIN8, active compounds read low 0.855 | locus YER155C, strain BEM2, active compounds read low 0.585 | locus YER167W, strain BCK2, active compounds read low 0.807 | locus YGL078C, strain dbp3, active compounds read low 0.916 | locus YGL086W, strain mad1, active compounds read low 0.867 | locus YGL248W, strain PDE1, active compounds read low 0.788 | locus YGR078C, strain PAC10, active compounds read low 0.708 | locus YGR135W, strain pre9, active compounds read low 0.739 | locus YGR229C, strain SMI1, active compounds read low 0.651 | locus YGR252W, strain gcn5, active compounds read low 0.705 | locus YHR030C, strain SLT2, active compounds read low 0.911 | locus YHR079C, strain IRE1 (second series), active compounds read low 0.816 | locus YHR129C, strain ARP1, active compounds read low 0.837 | locus YIL066C, strain RNR3, active compounds read low 0.722 | locus YJL095W, strain BCK1, active compounds read low 0.665 | locus YJL129C, strain trk1, active compounds read low 0.843 | locus YJL134W, strain LCB3, active compounds read low 0.892 | locus YJL187C, strain SWE1 (second series), active compounds read low 0.839
